Pf gametocyte = late stage P. falciparum gametocyte viability inhibitors, primary screen, ATP luminescence, HTS; P. falciparum stage V gametocytes, 24 h; inhibition, % at 10.9 µM; 150,000 compounds, 0.065% hits; AID 743093, 2013;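 active means inhibition above the mean plus 3 SD of compounds within the control limits, set per campaign, cut at about 38% in these data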
Bim-Mcl-1 = inhibitors of Bim peptide binding to Mcl-1, primary screen, biochemical, bead-based flow cytometry, multiplex | inhibition, % at 10 µM | Bim peptide-Mcl-1 binding | AID 1009, 2008 | 190,000 compounds, 0.1% hits; in the data active means inhibition above about 40%
Target sequence (Q07820 whole entry, looked up): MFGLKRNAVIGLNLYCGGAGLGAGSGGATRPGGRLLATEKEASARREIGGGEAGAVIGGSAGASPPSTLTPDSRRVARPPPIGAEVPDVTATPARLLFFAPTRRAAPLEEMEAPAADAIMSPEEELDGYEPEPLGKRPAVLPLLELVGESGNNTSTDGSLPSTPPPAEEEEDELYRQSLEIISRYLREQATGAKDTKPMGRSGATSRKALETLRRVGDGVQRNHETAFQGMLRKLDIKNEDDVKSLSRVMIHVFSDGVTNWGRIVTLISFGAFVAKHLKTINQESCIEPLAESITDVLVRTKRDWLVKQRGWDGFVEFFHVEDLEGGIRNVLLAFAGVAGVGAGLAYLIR
Mcl1-Bid inh = Mcl-1/Bid binding inhibitors, primary screen, biochemical, TR-FRET, 1536-well | TR-FRET Mcl-1/Bid-Dy647 peptide binding | Induced myeloid leukemia cell differentiation protein Mcl-1 (Homo sapiens), Q07820 | AID 1021, 2008 | 220,000 compounds, 0.97% hits | inhibition, % at 21.7 µM;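 active means compounds that cut the binding signal by more than half at the single screening dose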;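 further: His-tagged Mcl-1 with europium anti-His antibody binding Bid BH3 peptide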
14-3-3 Bad inh = inhibitors of 14-3-3 zeta/Bad binding, primary screen, biochemical, TR-FRET, bovine 14-3-3 zeta; 14-3-3 protein zeta/delta (Bos taurus), P63103; TR-FRET 14-3-3zeta/Dy647-pBad peptide displacement, 1 h; inhibition, % at 21.7 µM; 220,000 compounds, 0.71% hits; AID 781, 2007;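 active means inhibition above about 70%, limit read from the data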
Target sequence (P63103 whole entry, looked up): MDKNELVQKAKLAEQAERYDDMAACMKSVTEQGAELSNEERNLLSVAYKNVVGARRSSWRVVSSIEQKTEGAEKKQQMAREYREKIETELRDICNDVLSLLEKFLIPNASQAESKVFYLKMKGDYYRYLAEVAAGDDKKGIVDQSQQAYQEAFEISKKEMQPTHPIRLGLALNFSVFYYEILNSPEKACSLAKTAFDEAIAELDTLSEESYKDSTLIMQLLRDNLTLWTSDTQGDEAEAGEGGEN
Hck-Nef inh = inhibitors of Nef-activated human Hck kinase, primary screen, biochemical, Z-Lyte FRET, 384-well, Hck-YEEI; Tyrosine-protein kinase HCK (Homo sapiens), P08631; Recombinant Hck-YEEI plus Nef, Z-Lyte FRET kinase assay; AID 463187, 2010; 220,000 compounds, 0.68% hits; inhibition, % at 20 µM;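 active means Hck-Nef kinase inhibition above about 50%, limit read from the data; inactive means inhibition below that limit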
Mcl1 Noxa PPI = Mcl-1/Noxa binding inhibitors, primary screen, biochemical, TR-FRET, 1536-well; TR-FRET Mcl-1/Noxa peptide binding, 2 h; inhibition, % at 21.7 µM; 220,000 compounds, 1.5% hits; AID 1022, 2008;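 active means compounds that cut the protein-peptide binding signal by more than 50% relative to plate controls in a single-dose test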;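 further: His-tagged Mcl-1 with rhodamine Noxa BH3 peptide and terbium anti-His antibody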
Of the large screens only hits and unclear results are named; the others gave an inactive call; [ ] = remark or other dose. An excerpt weighted towards active compounds, which were near 2.9% of everything screened.

O=[N+]([O-])c1cccc(N/N=C/c2cccc3ccccc23)c1	Mcl1 Noxa PPI 59
O=C(O)CCn1cc(/C=C2/NC(=S)N(c3ccccc3)C2=O)c(-c2ccccc2)n1	none (no result: Pf gametocyte)
COC/C=C/C1=CC2=CC(=O)C(C)(OC(=O)C3CCCC3)C(=O)C2=CO1 (centres undefined)	none (no result: Pf gametocyte, Bim-Mcl-1)
COc1cc(OC)c2c(O)c3c(c(-c4c5c(c(O)c6c(OC)cc(OC)cc46)CO[C@@H](C)[C@H]5O)c2c1)[C@H](O)[C@H](C)OC3	Mcl1-Bid inh 79, Hck-Nef inh 51, Mcl1 Noxa PPI 102 (no result: Pf gametocyte)
Cn1c(=O)oc2cc(S(=O)(=O)N3CCOCC3)ccc21	none (no result: Pf gametocyte)
CCN(CC)c1ccc(NC(=O)Nc2ccc(C(C)=O)cc2)cc1	Mcl1 Noxa PPI 97 (no result: Pf gametocyte)
N#Cc1c(NC(=O)c2ccccc2Cl)n(Cc2ccccc2)c2nc3ccccc3nc12	Mcl1 Noxa PPI 70
NC(N)=N/N=C/c1ccc(Cl)cc1Cl	Mcl1-Bid inh 50.8 (no result: Bim-Mcl-1)
COc1ccc(CNC(=O)OCCN2CCN(Cc3ccccc3)CCC2=O)cc1	none
COc1ccc(CCNC(=O)c2ccc(CNS(=O)(=O)c3ccc(C(C)(C)C)cc3)cc2)cc1OC	Mcl1-Bid inh 97.4 (no result: Pf gametocyte)
Nc1[nH]n(-c2ccccc2)c(=O)c1N=Nc1ccccc1[N+](=O)[O-]	Mcl1 Noxa PPI 59.7 (no result: Pf gametocyte)
Cn1c(SCC(=O)N/N=C/C=C\c2ccccc2[N+](=O)[O-])nc2ccccc21	none
COc1ccc(NS(=O)(=O)c2cccc(NC(=O)CCC(=O)c3ccc(Cl)cc3)c2)cc1	Mcl1-Bid inh 96
COc1ccc(C(=O)N=C2CCC(C#N)=C3c4cc(OC)c(OC)cc4CCN23)cc1	none
Cc1cc(C)nc(-n2ncc3c2CCCC3=O)n1	none
CNc1nn(-c2cccc(Cl)c2)nc1N	Mcl1-Bid inh 95.7
COc1ccc(C=O)cc1CSc1ccccn1	none (no result: Bim-Mcl-1)
COCCn1nnnc1CN(Cc1ccco1)Cc1cc2cc3c(cc2[nH]c1=O)OCO3	Bim-Mcl-1 43.0
O=S(=O)(c1cccs1)N1CCCc2cccc(O)c21	14-3-3 Bad inh 74 (no result: Pf gametocyte)
O=C(CCCOc1ccc(Cl)cc1Cl)Nc1cccnc1	14-3-3 Bad inh 78 (no result: Pf gametocyte)
Cc1ccc(C2CC(C(F)(F)F)n3nc(C(=O)Nc4c(C)n(C)n(-c5ccccc5)c4=O)cc3N2)cc1 (centres undefined)	none (no result: Pf gametocyte)
COc1cc(NC(=O)c2ccccc2)c(OC)cc1NC(=O)Cc1cccs1	Mcl1 Noxa PPI 61.5
COCc1cc(C)nc(SCC(=O)Nc2ccc(C)c(C)c2)c1C#N	none (no result: Pf gametocyte)
O=C(CN(Cc1ccco1)C(=O)c1cc(=O)[nH]c2ccccc12)Nc1ccccc1Br	none (no result: Pf gametocyte)
CCOC(=O)CCc1c(C)c2ccc(O)cc2oc1=O	Hck-Nef inh 90.1
COC(=O)Cn1c(=O)c2c(n(Cc3ccccc3)c1=O)N/C(=C/c1ccc(Br)cc1)C2=O	Mcl1 Noxa PPI 54.4 (no result: Bim-Mcl-1)
COC(=O)c1sccc1NC(=O)c1c(C)noc1C	none (no result: Pf gametocyte)
Cc1cccc(NC(=O)C2C(C(=O)O)C3C=CC2C32CC2)c1C (centres undefined)	Mcl1-Bid inh 97.4
C/C(=N/NC(=O)c1cc(-c2cccc([N+](=O)[O-])c2)n[nH]1)c1ccc(Cl)cc1	Mcl1-Bid inh 74.0, 14-3-3 Bad inh 76.7[fluorescence artefact?], Mcl1 Noxa PPI 63.6
C/C(=N/NC(=O)c1cc(O)c(O)c(O)c1)c1ccc([N+](=O)[O-])cc1	Mcl1 Noxa PPI 58.6
CCCNC(=S)NCCN1CCCCC1	14-3-3 Bad inh 72.6 (no result: Pf gametocyte)
COc1cc(-c2nc(-c3ccccc3)c(-c3cccs3)[nH]2)cc(OC)c1OC	none
O=c1c(Cc2ccc(Cl)cc2Cl)c(O)ccn1Cc1ccc(Cl)cc1	none (no result: Pf gametocyte)
CCN1CCCc2cc(CN(CCN3CCOCC3)C(=S)Nc3cccc(C)c3)ccc21	Mcl1 Noxa PPI 64.0
Cc1cccc(Nc2nnc(SCC(=O)NC3CCCc4ccccc43)s2)c1C (centres undefined)	none
O=S(=O)(c1cccc(S(=O)(=O)N2CCC(Cc3ccccc3)CC2)c1)N1CCOCC1	none (no result: Pf gametocyte)
COc1ccccc1N1CCN(/N=C/C=C\c2ccccc2[N+](=O)[O-])CC1	none (no result: Pf gametocyte)
O=C(CN1CCOCC1)Nc1ccc(Oc2ccc(NC(=O)CN3CCOCC3)cc2)cc1	none
N#Cc1ccsc1NC(=O)CSc1ncnc2ccccc12	Mcl1 Noxa PPI 68
O=c1oc2cc(O)ccc2c2oc3cc(O)ccc3c12	Mcl1 Noxa PPI 54.6 (no result: Pf gametocyte)
N#Cc1sc2nc(-c3ccccc3)cc(-c3ccco3)c2c1N	Mcl1-Bid inh 74.2, Mcl1 Noxa PPI 101.8 (no result: Pf gametocyte)
Cc1nc(Nc2ccc(O)cc2)c2c3c(sc2n1)CCCC3	none (no result: Pf gametocyte, Bim-Mcl-1)
COC(=O)c1ccccc1NC(=O)c1cc(C2CC2)on1	none (no result: Pf gametocyte)
Cc1cc(C)c(C)c(S(=O)(=O)N2CCN(CC(=O)NC(=O)NCc3ccccc3)CC2)c1C	Bim-Mcl-1 61.0
Cc1cc(C)cc(-n2nnnc2SCC(=O)Nc2cccc(NC(=O)c3ccco3)c2)c1	none
Cn1c(N)c(C(=O)COC(=O)c2cc(-c3ccco3)nc3ccccc23)c(=O)n(Cc2ccccc2)c1=O	Mcl1 Noxa PPI 106 (no result: Pf gametocyte)
O=C(COc1ccc(Cl)cc1Cl)NCC(=O)N/N=C/c1c[nH]c2ccccc12	Mcl1 Noxa PPI 58
COC(=O)c1c(NC(C)=O)sc2c1CCCCC2	none
Cc1c(Cl)cccc1NC(=O)Cn1c(CCC(=O)O)ccc1-c1ccc(Cl)cc1	none (no result: Bim-Mcl-1, Mcl1-Bid inh, 14-3-3 Bad inh, Hck-Nef inh, Mcl1 Noxa PPI)
Cc1ccc(S(=O)(=O)N(c2nc(N(C)C)nc(N(C)C)n2)n2cnnc2)cc1	none
Cc1cc(N2CCN(C)CC2)n2cc(-c3ccc(F)cc3)nc2n1	Mcl1 Noxa PPI 58 (no result: Pf gametocyte)
CCCCNC(=O)C1CCN(C/C(C)=C/c2ccccc2)CC1	14-3-3 Bad inh 71
O=C(Nc1cc([N+](=O)[O-])ccc1N1CCCC1)c1ccccc1	none
COc1ccc(CCNS(=O)(=O)c2ccc3c(c2)OCCO3)cc1	14-3-3 Bad inh 83.9
Cc1ccc(-c2cc(-c3ccco3)c(C#N)c(=O)[nH]2)cc1	Mcl1 Noxa PPI 68.0 (no result: Bim-Mcl-1)
COCC(=O)Nc1cc(C(=O)Nc2cccc(C)c2C)ccc1Cl	none
O=C(CCCN1C(=O)c2ccccc2C1=O)Nc1ccccc1	Mcl1-Bid inh 78.2 (no result: Bim-Mcl-1)
COc1cc(O)c(C(CCN2CCN(c3ccccc3)CC2)c2cc(OC)c(OC)c(OC)c2)c(OC)c1 (centres undefined)	none (no result: Bim-Mcl-1)
COc1ccc(-c2nn(-c3ccccc3)cc2C(=O)N/N=C/c2ccc([N+](=O)[O-])o2)cc1	Mcl1 Noxa PPI 51.9 (no result: Pf gametocyte)
CCN1CCCc2cc(CN(CCN3CCOCC3)C(=S)Nc3ccc(OC)c(Cl)c3)ccc21	none

Screens (PubChem BioAssay)
